Source: PubChem (National Center for Advancing Translational Sciences (NCATS))
Tau FP inhib – blocks human tau fibril formation measured by polarization; P10636; K18 P301L tau heparin fibrillization, Alexa594 FP, 6 h; Potency, µM (series often up to 57.7 µM), inactives show at the top dose activity, negative = inhibition, most hits filed as inhibitors; 0.39% of 280,000 active; AID 1468; also: potency is read from the fitted curve at half-maximal effect; nearly all actives have a fitted effect of over 55% in size
Target sequence (P10636 561-689 P618L limits assumed): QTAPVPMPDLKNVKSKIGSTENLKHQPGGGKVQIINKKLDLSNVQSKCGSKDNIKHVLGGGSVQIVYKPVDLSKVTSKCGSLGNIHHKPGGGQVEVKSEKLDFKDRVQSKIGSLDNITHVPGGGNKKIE
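Read-out: fluorescence polarization of Alexa 594-labeled tau (0.24 uM), 555 nm excitation, 632 nm emission. Mixtures held 15 uM unlabeled K18 P301L, compound and 20 uM heparin, pH 7 acetate buffer, incubated 6 hr at 37 C.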
Tau fluor counter – counter-screen for tau fibril formation inhibitors; tau K18 P301L Alexa594 fluorescence, heparin fibrillization; Potency, µM (doses to about 57.7 µM), inactives show at the top dose activity change, negative = decrease; AID 1463; 0.93% of 280,000 active; also: potency is read from the fitted curve at half-maximal effect; nearly all actives have a fitted effect of over 55% in size
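Human tau K18 P301L (15 uM unlabeled, 0.24 uM Alexa 594-labeled) in 100 mM sodium acetate pH 7 with 20 uM heparin, 6 hr at 37 C. ThT 30 uM added, 1 hr ambient; Alexa 594 FP and total fluorescence read at 555/632 nm.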
PNC assembly inh – perinucleolar compartment assembly inhibition | AID 2417 | activity change (PNC), negative = inhibition, % at 10 µM | PC3M PTB-GFP, PNC prevalence imaging, 16 h; active compounds read low | 3.1% of 140,000 active;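 active = readout at or below -70, meaning at least 70% loss of cells showing the perinucleolar compartment, a nuclear body marking cancer cells; inconclusive = readout between -30 and a set limit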;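 also: plate controls were DMSO wells for no effect and camptothecin positive control wells for full effect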
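Compounds are pinned in duplicate onto adhered PC3M cells stably expressing GFP-tagged PTB and incubated 16 h at 37 C. Cells are then fixed, nuclei stained with Hoechst, and PNC-positive cells counted.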
NPSR antagonist – blocks cAMP signaling of the human neuropeptide S receptor. Q6W5P4. CHO-NPSR cells, cAMP TR-FRET, antagonist mode. Potency, µM (titrated, usually from 38.3 µM), without a hit: top-dose activity change, negative = inhibition, actives largely listed as inhibitors. 1% of 220,000 active; also: potency is read from the fitted curve at half-maximal effect; nearly all actives have a fitted effect of over 50% in size
KDM4E inh – blocks human JMJD2E demethylase activity. AID 2147. 1.6% of 230,000 active. Potency, µM (doses to about 57.1 µM), without a hit: at the top dose activity change, negative = inhibition, usual class: inhibitors. B2RXH2. JMJD2E catalytic domain, FDH-coupled NADH fluorescence (FDH is formaldehyde dehydrogenase);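 also: potency is read from the fitted curve at half-maximal effect; 0% = wells with enzyme and -100% = buffer wells without enzyme; nearly all actives have a fitted effect of over 50% in size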
Target sequence (B2RXH2 1-337 limits assumed): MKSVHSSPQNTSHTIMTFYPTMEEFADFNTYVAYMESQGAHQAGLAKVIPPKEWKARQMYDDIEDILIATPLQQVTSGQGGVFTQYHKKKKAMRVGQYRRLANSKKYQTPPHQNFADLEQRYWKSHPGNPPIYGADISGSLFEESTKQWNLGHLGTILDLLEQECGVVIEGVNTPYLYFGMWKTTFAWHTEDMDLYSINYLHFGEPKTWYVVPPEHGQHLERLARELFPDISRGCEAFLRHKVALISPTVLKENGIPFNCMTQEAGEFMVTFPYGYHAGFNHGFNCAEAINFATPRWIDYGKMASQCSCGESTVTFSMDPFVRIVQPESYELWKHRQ
Tau fibril ThT – blocks human tau fibril formation measured by thioflavin T. P10636. recombinant tau K18 P301L (four-repeat tau fragment), heparin-induced fibrillization, ThT fluorescence. Potency, µM (doses to about 57.4 µM), for the others: top-dose activity, negative = inhibition, most hits filed as inhibitors. 2.1% of 270,000 active; also: potency is read from the fitted curve at half-maximal effect; nearly all actives have a fitted effect of over 55% in size
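Aggregation was driven by heparin (20 uM final) acting on recombinant tau […] bearing P301L in 100 mM sodium acetate pH 7; fibrils were detected with Thioflavin T.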
Active calls of the source: *; [ ] = another dose, or the depositor's remark. Hits are enriched below; roughly 5.1% of the tested compounds scored in any of these assays. Unless noted, calls follow the shape of the dose curve; as a rule, active = well fitted curve in the direction sought with a large enough effect; inconclusive = small, poorly fitted or top-dose-only effect, or another doubt; inactive = no such curve, though single readings can be large; an effect the other way counts as inactive or inconclusive. Unless noted, % is scaled to controls: 0 for no effect and ±100 for the full control effect.

What do the screens show for `CC(C)(C)n1nnnc1C(c1ccc2ncccc2c1)N1CCC(O)CC1` (stereo not given)?
Tau FP inhib: 3%; Tau fluor counter: -4%; NPSR antagonist: 4%; KDM4E inh: -5%; Tau fibril ThT: -4%

What do the screens show for `Cc1ccccc1OCCNc1cc(N2CCN(CCO)CC2)ccc1[N+](=O)[O-]`?
Tau FP inhib: -2%; Tau fluor counter: inconclusive; PNC assembly inh: -25; NPSR antagonist: -12%; KDM4E inh: -13%; Tau fibril ThT: 13µM*

How did Cc1ccc(Cl)cc1NC(=O)CN(C)S(=O)(=O)c1ccc2c(c1)n(C)c(=O)c(=O)n2C do in these assays?
Tau FP inhib: -3%; Tau fluor counter: -1%; Tau fibril ThT: -15%

How did O=C(CSc1cccc[n+]1[O-])c1cc2ccccc2o1 do in these assays?
Tau FP inhib: -2%; Tau fluor counter: 11%; PNC assembly inh: 8; NPSR antagonist: 7.9µM*; KDM4E inh: 32µM*; Tau fibril ThT: 11%

What do the screens show for `CCN(CC)C(=O)CSc1nnc(CCN)o1`?
Tau FP inhib: -4%; Tau fluor counter: 0%; PNC assembly inh: -82*; NPSR antagonist: -1%[46.1 µM]; KDM4E inh: 6%; Tau fibril ThT: 0%

Results for Cc1nnc(SCC(=O)NNC(=O)c2ccccc2)n1-c1ccccc1 ?
Tau FP inhib: -3%; Tau fluor counter: -4%; PNC assembly inh: -84*; NPSR antagonist: 20%; KDM4E inh: 1%; Tau fibril ThT: 10%

Results for O=C(CCC1CCCCC1)NC1=NCCS1 ?
Tau FP inhib: 5%; Tau fluor counter: -4%; PNC assembly inh: -89*; NPSR antagonist: 9%; KDM4E inh: 1%; Tau fibril ThT: -5%

Results for CN(C)c1ncc(C(=O)NCc2ccccc2Cl)cn1 ?
Tau FP inhib: 3%; Tau fluor counter: 7%; Tau fibril ThT: 8%

What do the screens show for `Cc1ccc2cc(NC(=O)Cc3ccccc3)ccc2n1`?
Tau FP inhib: 2%; Tau fluor counter: -4%; NPSR antagonist: -6%; KDM4E inh: inconclusive; Tau fibril ThT: -12%

Results for Cc1ccc(S(=O)(=O)N2CCN(C(=O)CC(C)C)CC2)cc1 ?
Tau FP inhib: 4%[2.34 µM]; Tau fluor counter: 13%[2.34 µM]; NPSR antagonist: 2%; KDM4E inh: 4%; Tau fibril ThT: -1%

How did Cc1nc2nncn2c(N2CCN(c3ccccc3)CC2)c1C do in these assays?
Tau FP inhib: 2%; Tau fluor counter: -8%; Tau fibril ThT: -7%

What do the screens show for `Cc1cccc(N2CCN(S(=O)(=O)c3cc(C(=O)Nc4ccccc4Cl)ccc3F)CC2)c1C`?
Tau FP inhib: inconclusive; Tau fluor counter: -11%; Tau fibril ThT: 8%

Results for C=CCC(O)(C#Cc1ccccc1)c1ccccc1 (stereo not given) ?
Tau FP inhib: 2%; Tau fluor counter: -3%; KDM4E inh: 7%; Tau fibril ThT: 0%

How did O=C1c2cccc3cccc(c23)N1Cc1ccc(F)cc1 do in these assays?
Tau FP inhib: 3%; Tau fluor counter: 1%; PNC assembly inh: 28; NPSR antagonist: -18%; KDM4E inh: 4%; Tau fibril ThT: 1%

How did O=C(Nc1nnc2n1CCS2)c1ccc(F)cc1F do in these assays?
Tau FP inhib: -5%; Tau fluor counter: -2%; Tau fibril ThT: -8%

What do the screens show for `COc1ccccc1NC(=O)CC1Sc2ccc(C(F)(F)F)cc2NC1=O` (stereo not given)?
Tau FP inhib: inconclusive; Tau fluor counter: -7%; Tau fibril ThT: 13%

Results for O=C(NN1C(=O)/C(=C/C=C/c2ccco2)SC1=S)c1ccncc1 ?
Tau FP inhib: inconclusive; Tau fluor counter: inconclusive; NPSR antagonist: -9%; KDM4E inh: 20µM*

How did CCOC(=O)c1c(C)[nH]c(C)c1S(=O)(=O)N(C)CC(=O)Nc1cc(Cl)ccc1OC do in these assays?
Tau FP inhib: 5%; Tau fluor counter: inconclusive; Tau fibril ThT: -17%

What do the screens show for `CN(C)C(=S)c1ccc(N(C)C)cc1`?
Tau FP inhib: 5%; Tau fluor counter: 1%; NPSR antagonist: 12%; KDM4E inh: -4%; Tau fibril ThT: 2%

What do the screens show for `CC(=O)Nc1ccc(NC(=O)Nc2ccc3c(c2)N(C)C(=O)CS3)cc1`?
Tau FP inhib: 3%; Tau fluor counter: -20%; NPSR antagonist: 14%; KDM4E inh: -3%; Tau fibril ThT: -14%

How did Cc1cc(C(=O)Nc2ccc(N3CCCC3)c(Cl)c2)ccc1[N+](=O)[O-] do in these assays?
Tau FP inhib: 5%; Tau fluor counter: inconclusive; PNC assembly inh: 5; NPSR antagonist: -10%; KDM4E inh: 0%; Tau fibril ThT: 5µM*

Results for COc1cc([N+](=O)[O-])cc(/C=N/NC(=O)Cn2nc(C)cc2C)c1O ?
Tau FP inhib: 7%; Tau fluor counter: 7%; NPSR antagonist: 4%; KDM4E inh: 7.1µM*; Tau fibril ThT: inconclusive

How did O=C(NCc1ccc2c(c1)OCO2)c1ccc(CS(=O)(=O)c2ccc(Br)cc2)o1 do in these assays?
Tau FP inhib: 8%; Tau fluor counter: -19%; PNC assembly inh: -87*; NPSR antagonist: -12%[46.1 µM]; KDM4E inh: -6%; Tau fibril ThT: -7%

How did CC(=O)N(/N=C1\Sc2ccccc2C1=O)c1ccccc1C do in these assays?
Tau FP inhib: 6%; Tau fluor counter: -17%; PNC assembly inh: -13; NPSR antagonist: -6%[46.1 µM]; KDM4E inh: 5%; Tau fibril ThT: 11µM*

Results for Cc1cc(C)nc(SCc2nnc(SCC(=O)Nc3nccs3)n2C)n1 ?
Tau FP inhib: 10%; Tau fluor counter: 7%; PNC assembly inh: -100*; NPSR antagonist: -2%[46.1 µM]; KDM4E inh: -1%; Tau fibril ThT: -2%

Results for O=C(O)c1ccc2c(c1)C(=O)/C(=C\c1ccco1)C2=O ?
Tau FP inhib: 16µM*; Tau fluor counter: inconclusive; NPSR antagonist: -25%; KDM4E inh: -29%; Tau fibril ThT: 11µM*

How did CCC(C)(C)NC(=O)C(c1ccc(F)cc1)N(Cc1ccc(OC)cc1)C(=O)c1cnccn1 (stereo not given) do in these assays?
Tau FP inhib: -5%; Tau fluor counter: -10%; NPSR antagonist: 21%; KDM4E inh: 10%; Tau fibril ThT: -6%
